Among all 5,500 compounds or so, about 2,000 (36%) were called active. Not shown: some 18% with an inconclusive outcome. Some of the results follow. Values without a mark were called inactive. Cut-off read from the data, not from the text of the source: active = normalized growth mostly below about 0.91 (no sharp cut-off); inconclusive = no clear call, values can overlap the other calls; inactive = mostly above about 0.92.
Test: chemical genetic growth profiling, strain panel (AID 1159580);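 note: tested at 20 µM; growth read once vehicle control cultures reached saturation at 30 °C; 1 = growth at the plate median or of vehicle wells; lower values mean less growth of the strain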
Conditions: S. cerevisiae deletion strains, growth OD
[1] = locus YAR019C, strain CDC15, hits give low values
[2] = locus YBL105C, strain PKC1, hits give low values
[3] = locus YBR135W, strain CKS1, hits give low values
[4] = locus YBR136W, strain MEC1, hits give low values
[5] = locus YBR160W, strain CDC28, hits give low values
[6] = locus YDL017W, strain CDC7, hits give low values
[7] = locus YDL028C, strain MPS1, hits give low values
[8] = locus YDL101C, strain DUN1, hits give low values
[9] = locus YDL108W, strain KIN28, hits give low values
[10] = locus YDL132W, strain cdc53, hits give low values
[11] = locus YDL214C, strain PRR2, hits give low values
[12] = locus YDR052C, strain DBF4, hits give low values
[13] = locus YDR054C, strain cdc34, hits give low values
[14] = locus YDR226W, strain ADK1, hits give low values
[15] = locus YDR477W, strain SNF1, hits give low values
[16] = locus YER123W, strain YCK3, hits give low values
[17] = locus YER133W, strain GLC7, hits give low values
[18] = locus YFL009W, strain cdc4, hits give low values
[19] = locus YFL029C, strain CAK1, hits give low values
[20] = locus YFR003C, strain YPI1, hits give low values
[21] = locus YFR019W, strain FAB1, hits give low values
[22] = locus YFR028C, strain CDC14, hits give low values
[23] = locus YGR040W, strain KSS1, hits give low values
[24] = locus YGR052W, strain FMP48, hits give low values
[25] = locus YGR092W, strain DBF2, hits give low values
[26] = locus YHR079C, strain IRE1, hits give low values
[27] = locus YHR082C, strain KSP1, hits give low values
[28] = locus YHR205W, strain SCH9, hits give low values
[29] = locus YIL147C, strain SLN1, hits give low values
[30] = locus YJL095W, strain BCK1, hits give low values
[31] = locus YJL128C, strain PBS2, hits give low values
[32] = locus YJL157C, strain FAR1, hits give low values
[33] = locus YJR016C, strain ILV3, hits give low values
[34] = locus YJR066W, strain TOR1 (second series), hits give low values
[35] = locus YJR066W, strain TOR1, hits give low values
[36] = locus YKL048C, strain ELM1, hits give low values
[37] = locus YKL067W, strain YNK1, hits give low values
[38] = locus YKL101W, strain HSL1, hits give low values
[39] = locus YKL193C, strain SDS22, hits give low values
[40] = locus YKL203C, strain TOR2, hits give low values
[41] = locus YLR113W, strain HOG1, hits give low values
[42] = locus YLR133W, strain CKI1, hits give low values
[43] = locus YLR403W, strain SFP1, hits give low values
[44] = locus YML070W, strain DAK1, hits give low values
[45] = locus YMR001C, strain CDC5, hits give low values
[46] = locus YMR205C, strain PFK2 (second series), hits give low values
[47] = locus YMR277W, strain FCP1, hits give low values
[48] = locus YNL006W, strain LST8, hits give low values
[49] = locus YNL020C, strain ARK1, hits give low values
[50] = locus YNL161W, strain CBK1, hits give low values
[51] = locus YNL183C, strain NPR1, hits give low values
[52] = locus YNL207W, strain RIO2, hits give low values
[53] = locus YNL222W, strain SSU72, hits give low values
[54] = locus YNL307C, strain MCK1 (second series), hits give low values
[55] = locus YOL078W, strain AVO1, hits give low values
[56] = locus YOL136C, strain PFK27, hits give low values
[57] = locus YOR061W, strain CKA2, hits give low values
[58] = locus YOR119C, strain RIO1, hits give low values
[59] = locus YOR231W, strain MKK1, hits give low values
[60] = locus YOR329C, strain SCD5, hits give low values
[61] = locus YPL031C, strain PHO85, hits give low values
[62] = locus YPL153C, strain RAD53, hits give low values
[63] = locus YPL204W, strain HRR25, hits give low values
[64] = locus YPL209C, strain IPL1, hits give low values
[65] = locus YPL256C, strain CLN2, hits give low values
[66] = locus YPR025C, strain CCL1, hits give low values
[67] = locus YPR106W, strain ISR1, hits give low values
[68] = locus YPR111W, strain DBF20, hits give low values
[69] = strain NNK1, hits give low values
[70] = strain TSCII, hits give low values
[71] = locus YHR030C, strain SLT2, hits give low values

SMILES: CC(C)OC(=O)Nc1cc(Cl)cc(Cl)c1
- normalized growth [1]: 0.971
- normalized growth [2]: 0.97
- normalized growth [3]: 0.964
- normalized growth [4]: 0.986
- normalized growth [5]: 0.981
- normalized growth [6]: 0.974
- normalized growth [7]: 0.996
- normalized growth [8]: 0.972
- normalized growth [9]: 0.98
- normalized growth [10]: 0.953
- normalized growth [11]: 0.864
- normalized growth [12]: 0.993
- normalized growth [13]: 0.939
- normalized growth [14]: 0.982
- normalized growth [15]: 0.873
- normalized growth [16]: 0.845
- normalized growth [17]: 0.764
- normalized growth [18]: 0.96
- normalized growth [19]: 0.972
- normalized growth [20]: 0.972
- normalized growth [21]: 0.966
- normalized growth [22]: 0.985
- normalized growth [23]: 0.838
- normalized growth [24]: 0.822
- normalized growth [25]: 0.765
- normalized growth [26]: 0.754
- normalized growth [27]: 0.988
- normalized growth [28]: 0.777
- normalized growth [29]: 0.987
- normalized growth [30]: 0.716
- normalized growth [31]: 0.899
- normalized growth [32]: 0.902
- normalized growth [33]: 0.957
- normalized growth [34]: 0.883
- normalized growth [35]: 0.99
- normalized growth [36]: 0.864
- normalized growth [37]: 0.857
- normalized growth [38]: 0.888
- normalized growth [39]: 0.97
- normalized growth [40]: 0.944
- normalized growth [41]: 0.479 (active)
- normalized growth [42]: 0.915
- normalized growth [43]: 0.853
- normalized growth [44]: 0.848
- normalized growth [45]: 0.985
- normalized growth [46]: 0.898
- normalized growth [47]: 0.939
- normalized growth [48]: 0.968
- normalized growth [49]: 0.9
- normalized growth [50]: 0.969
- normalized growth [51]: 0.707
- normalized growth [52]: 0.975
- normalized growth [53]: 0.978
- normalized growth [54]: 0.868
- normalized growth [55]: 0.974
- normalized growth [56]: 0.849
- normalized growth [57]: 0.875
- normalized growth [58]: 0.85
- normalized growth [59]: 0.729
- normalized growth [60]: 0.976
- normalized growth [61]: 0.756
- normalized growth [62]: 0.8
- normalized growth [63]: 0.791
- normalized growth [64]: 0.973
- normalized growth [65]: 0.682 (active)
- normalized growth [66]: 0.978
- normalized growth [67]: 0.959
- normalized growth [68]: 0.948
- normalized growth [69]: 0.963
- normalized growth [70]: 0.967

SMILES: COC(=O)c1cc(OC)c(OC)cc1NC(=O)Nc1cc(Cl)cc(Cl)c1
- normalized growth (locus YAL013W, strain DEP1, hits give low values): 0.991
- normalized growth (locus YBR229C, strain ROT2, hits give low values): 0.998
- normalized growth [8]: 1.02
- normalized growth (locus YDL134C, strain PPH21, hits give low values): 0.979
- normalized growth (locus YDR150W, strain NUM1, hits give low values): 0.916
- normalized growth (locus YEL061C, strain CIN8, hits give low values): 1.02
- normalized growth (locus YGR078C, strain PAC10, hits give low values): 1.01
- normalized growth [71]: 0.868
- normalized growth (locus YHR087W, strain rtc3, hits give low values): 1.02
- normalized growth (locus YJL187C, strain SWE1, hits give low values): 1.03
- normalized growth (locus YJR043C, strain POL32, hits give low values): 0.959
- normalized growth (locus YJR075W, strain HOC1, hits give low values): 0.982
- normalized growth (locus YKL190W, strain CNB1, hits give low values): 1.01
- normalized growth (locus YLR039C, strain RIC1, hits give low values): 1.01
- normalized growth (locus YLR058C, strain SHM2 (second series), hits give low values): 1.01
- normalized growth (locus YLR085C, strain ARP6, hits give low values): 0.973
- normalized growth (locus YLR262C, strain YPT6, hits give low values): 0.972
- normalized growth (locus YML094W, strain GIM5, hits give low values): 0.998
- normalized growth (locus YMR219W, strain ESC1, hits give low values): 1.02
- normalized growth (locus YMR263W, strain SAP30, hits give low values): 0.978
- normalized growth (locus YMR307W, strain GAS1, hits give low values): 1.05
- normalized growth (locus YNL153C, strain GIM3, hits give low values): 1.02
- normalized growth (locus YNL298W, strain CLA4 (second series), hits give low values): 0.969
- normalized growth (locus YNL322C, strain KRE1, hits give low values): 1.02
- normalized growth (locus YNR030W, strain Alg12, hits give low values): 0.978
- normalized growth (locus YOL006C, strain TOP1, hits give low values): 1.05
- normalized growth (locus YPL055C, strain LGE1, hits give low values): 1.08
- normalized growth (locus YPL241C, strain CIN2, hits give low values): 0.998
- normalized growth (locus YPR135W, strain CTF4, hits give low values): 0.926

SMILES: O=C(/C=C/c1ccc(Cl)cc1)Nc1cccc(Cl)c1
- normalized growth [1]: 0.958
- normalized growth [2]: 0.948
- normalized growth [3]: 0.961
- normalized growth [4]: 0.961
- normalized growth [5]: 0.961
- normalized growth [6]: 0.949
- normalized growth [7]: 0.951
- normalized growth [8]: 0.973
- normalized growth [9]: 0.961
- normalized growth [10]: 0.962
- normalized growth [11]: 0.88
- normalized growth [12]: 0.952
- normalized growth [13]: 0.958
- normalized growth [14]: 0.95
- normalized growth [15]: 0.838
- normalized growth [16]: 0.631
- normalized growth [17]: 0.831
- normalized growth [18]: 0.963
- normalized growth [19]: 0.949
- normalized growth [20]: 0.953
- normalized growth [21]: 0.936
- normalized growth [22]: 0.968
- normalized growth [23]: 0.816
- normalized growth [24]: 0.819
- normalized growth [25]: 0.485
- normalized growth [71]: 0.846 (active)
- normalized growth [26]: 0.853
- normalized growth [27]: 0.875
- normalized growth [28]: 0.744
- normalized growth [29]: 0.96
- normalized growth [30]: 0.754
- normalized growth [31]: 0.919
- normalized growth [32]: 0.889
- normalized growth [33]: 0.965
- normalized growth [34]: 0.877
- normalized growth [35]: 0.831
- normalized growth [36]: 0.895
- normalized growth [37]: 0.876
- normalized growth [38]: 0.872
- normalized growth [39]: 0.956
- normalized growth [40]: 0.881
- normalized growth [41]: 0.816 (active)
- normalized growth [42]: 0.864
- normalized growth [43]: 0.774
- normalized growth [44]: 0.798
- normalized growth [45]: 0.96
- normalized growth [46]: 0.886
- normalized growth [47]: 0.957
- normalized growth [48]: 0.971
- normalized growth [49]: 0.883
- normalized growth [50]: 0.965
- normalized growth [51]: 0.796
- normalized growth [52]: 0.948
- normalized growth [53]: 0.961
- normalized growth [54]: 0.699
- normalized growth [55]: 0.938
- normalized growth [56]: 0.839
- normalized growth [57]: 0.857
- normalized growth [58]: 0.867
- normalized growth [59]: 0.837
- normalized growth [60]: 0.957
- normalized growth [61]: 0.835
- normalized growth [62]: 0.863
- normalized growth [63]: 0.822
- normalized growth [64]: 0.96
- normalized growth [65]: 0.862
- normalized growth [66]: 0.952
- normalized growth [67]: 0.944
- normalized growth [68]: 0.942
- normalized growth [69]: 0.96
- normalized growth [70]: 0.965
